Experimental data: PubChem BioAssay (NCI)
Compounds without any hit were thinned out: in the full panel of roughly 83,000, 20% have a hit.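 Note: values are percent growth. 100 is the growth of untreated cells, values between 100 and 0 indicate rising inhibition; between -100 and 0 indicates cell death.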 The source made the active and inactive calls. The calls were made as follows: active = growth percent below 10; inactive = the rest.

Tests used:
Assay in all cases: NCI-60 one-dose screen, 48 h (100 = growth as untreated, 0 = no growth, -100 = all killed)
Conditions in all cases: 10 µM unless noted
[1] = test system: NCI-H23 lung
[2] = test system: NCI-H226 lung
[3] = test system: NCI-H322M lung
[4] = test system: HOP-62 NSCLC
[5] = test system: NCI-H460 lung
[6] = test system: HOP-92 NSCLC
[7] = test system: NCI-H522 lung
[8] = test system: A549/ATCC NSCLC
[9] = test system: 786-0 renal
[10] = test system: COLO 205 colon

Measured: growth

Cc1ccc2c(n1)C(=O)C(Cl)=C(Nc1ccc(C)c(C)c1)C2=O
inactive: [1] 11.7% | [2] 36% | [3] 60.9% | [4] 60.2% | [5] 46.4% | [6] 105% | [7] 58.9% | [8] 24.5% | [9] 104% | [10] 105%

Oc1[nH]c2ccc(Cl)cc2c1N=Nc1nc(N=Nc2c(O)[nH]c3ccc(Cl)cc23)nc(N2CCCCC2)n1
inactive: [1] 27.3% | [2] 63.4% | [3] 59.4% | [4] 94% | [5] 78% | [6] 125% | [7] 45.2% | [8] 60.4% | [9] 66% | [10] 66.6%

O=C1[C@@H]2Cc3c([nH]c4ccccc34)[C@H](c3ccc(Br)cc3)N2C(=O)CN1C1CCN(Cc2c(Cl)cccc2Cl)CC1
inactive: [1] 91.7% | [2] 85.8% | [3] 95.1% | [4] 91.9% | [5] 97.5% | [6] 94.1% | [7] 91.7% | [8] 93% | [9] 99.8% | [10] 105%

N#C/C(=C\c1cccc2c1OCO2)C(=O)Nc1sc2c(c1C#N)CCCC2
inactive: [1] 102% | [2] 95.8% | [3] 89.1% | [4] 96.8% | [5] 110% | [6] 101% | [7] 94.2% | [8] 104% | [9] 99.6% | [10] 119%

O=C(/C=C/c1cc(Cl)ccc1Cl)Nc1ncc(Cc2ccc(Cl)cc2)s1
inactive: [1] 16.7% | [2] 26.1% | [3] 33.5% | [8] 12.3%
active: [4] 1.25% | [5] 0.165% | [6] -10.6% | [7] -33.7% | [9] 0.237% | [10] -45.2%

CC1=C(C)C(=O)C(Nc2ccc3c(c2)OCCO3)=C(Br)C1=O
inactive: [1] 85.2% | [2] 85.6% | [3] 102% | [4] 97.6% | [5] 102% | [6] 68.2% | [7] 96.9% | [8] 107% | [9] 105% | [10] 126%

CN1CCN(Cc2ccc(NC(=O)c3cncc(C#Cc4cnc5ccc(OCC6COC6)nn45)c3)cc2C(F)(F)F)CC1
active: [1] -58% | [2] -65.2% | [3] -36.5% | [4] -72.3% | [5] -81% | [6] -33.4% | [7] -70.7% | [8] -68.7% | [9] -85.6% | [10] -76.3%

Cc1ccccc1NC(=O)Nc1nc2ccc([N+](=O)[O-])cc2s1
inactive: [2] 15.4% | [9] 13.1% | [10] 10.9%
active: [1] 5.79% | [3] 9.34% | [4] 2.78% | [5] 5.87% | [6] -24.6% | [7] -10.9% | [8] 9.2%

CCN(CC)c1ccc(/C=N/NC(=O)c2ccc(NS(C)(=O)=O)cc2)c(O)c1
inactive: [1] 23.3% | [2] 39.3% | [3] 25.2% | [4] 13.2% | [6] 38.9% | [7] 12.5% | [8] 12.3%
active: [5] 3.18% | [9] 1.77% | [10] 5.67%

O=C(CSc1nnc(-c2cccs2)n1-c1ccccc1)Nc1ccccc1F
inactive: [1] 90.8% | [2] 96.3% | [3] 103% | [4] 76.9% | [5] 96.6% | [6] 93% | [7] 55% | [8] 89.6% | [9] 99.4% | [10] 70.8%

CC1=C(C)C(=O)C(Nc2ccc(C)cc2)=C(Br)C1=O
active: [6] -35.8%
inactive: [1] 87.7% | [2] 86.5% | [3] 104% | [4] 83.2% | [5] 102% | [7] 96.1% | [8] 100% | [9] 106% | [10] 124%

Nn1c(=O)n(-c2cccc(C(F)(F)F)c2)c(=O)c2cc(-c3ccc(F)cc3F)ccc21
active: [1] -6.15% | [3] 5.15% | [4] 2.28% | [5] 6.49% | [6] -35.6% | [7] -2.03% | [8] 5.13%
inactive: [2] 16.5% | [9] 45.7% | [10] 65.2%

C#Cc1nc(/C=C/CCCCCCC(=O)NO)cs1
inactive: [2] 87.6% | [3] 85.2% | [4] 73.4% | [5] 51.8% | [8] 61.6% | [10] 81.8%
active: [1] -34.2% | [6] -52.3% | [7] -61.4% | [9] -87.8%

COc1ccc(-c2nc(C#N)c(N3CCC(S(=O)(=O)N4CCOCC4)CC3)o2)cc1
inactive: [1] 94.5% | [2] 93.9% | [3] 97.2% | [4] 99.2% | [5] 103% | [6] 99.3% | [7] 89.5% | [8] 98.1% | [9] 94.2% | [10] 111%

COc1cccc(N2CCN(C3=C(Cl)C(=O)c4ncccc4C3=O)CC2)c1
inactive: [1] 60.3% | [2] 94.7% | [3] 95.4% | [4] 83.5% | [5] 63% | [6] 135% | [7] 42.6% | [8] 97.2% | [9] 114% | [10] 91.9%

CCc1cc(O)ccc1Nc1cc(-c2ccc(-n3cccn3)cc2)[nH]n1
inactive: [1] 74.7% | [2] 87.3% | [3] 64% | [4] 37% | [5] 45% | [6] 139% | [7] 38% | [8] 56.2% | [9] 84.9% | [10] 49.8%

Cc1ccc(NC(=O)Nc2nc3ccc([N+](=O)[O-])cc3s2)cc1
inactive: [10] 48.8%
active: [1] -4.55% | [2] 6.4% | [3] 4.58% | [4] -4.29% | [5] 3.09% | [6] -33% | [7] -10.6% | [8] 4.97% | [9] 8.32%

C/C(CC1(O)C(=O)Nc2ccccc21)=N\O (stereo not given)
inactive: [1] 101% | [2] 98% | [3] 102% | [4] 95.2% | [5] 101% | [6] 93.9% | [7] 91.3% | [8] 102% | [9] 101% | [10] 103%

CC(=O)c1cc(C(=O)N2c3ccccc3Sc3ccccc32)n2c1ccc1ccccc12
active: [7] -1.14%
inactive: [1] 79.1% | [2] 60.4% | [3] 89.9% | [4] 56% | [5] 37.9% | [6] 85.2% | [8] 59% | [9] 60.6% | [10] 40%

Cc1[nH]c(C(=O)Nc2ccccc2OCc2cccc(C(=O)NC3CCCNC3)c2)c(Cl)c1Cl (stereo not given)
inactive: [2] 73.3% | [6] 47.9%
active: [1] -76.7% | [3] -93.7% | [4] -42.2% | [5] -68.5% | [7] -50.9% | [8] -52.6% | [9] -71.6% | [10] -33.2%

C(=N\Nc1nc(N/N=C/c2ccc3c(c2)OCO3)nc(N2CCCCC2)n1)/c1ccc2c(c1)OCO2
inactive: [1] 101% | [2] 101% | [3] 98.5% | [4] 123% | [5] 90.6% | [6] 96% | [7] 91.9% | [8] 91.4% | [9] 86.6% | [10] 85.9%

COc1cc(C(=O)c2cc(C(C)=O)c3c(C)cccn23)cc(OC)c1OC
inactive: [1] 101% | [2] 89.9% | [3] 98.5% | [4] 99.5% | [5] 102% | [6] 110% | [7] 90.2% | [8] 104% | [9] 91% | [10] 110%

Cc1ccc(S(=O)(=O)NCCCNc2nccc(-c3[nH]c(-c4ccccc4)nc3-c3ccc(F)c(O)c3)n2)cc1
inactive: [1] 96.2% | [2] 93.2% | [3] 109% | [4] 112% | [5] 82.1% | [6] 93.7% | [7] 80.1% | [8] 80.4% | [9] 104% | [10] 91.9%

O=C(CCCCCCNC(=O)C(O)(O)C(F)(F)F)Nc1ccc(Cl)cc1
active: [4] 4.42% | [6] 6.13% | [7] -22.3% | [10] -57.4%
inactive: [1] 24.3% | [2] 66.6% | [3] 44% | [5] 23.3% | [8] 20.7% | [9] 35.7%

Cc1ccc2c(n1)C(=O)C(Cl)=C(Nc1ccc(C#N)cc1)C2=O
inactive: [1] 92.3% | [2] 98.3% | [3] 109% | [4] 115% | [5] 100% | [6] 126% | [7] 52.4% | [8] 106% | [9] 80.4% | [10] 79.6%

Cn1cc(-c2nn3cc(-c4ccncc4)nc3s2)c2cc(Br)ccc21
inactive: [1] 63.1% | [2] 83.5% | [3] 81.3% | [4] 71.6% | [5] 54.9% | [7] 79.4% | [8] 66.4% | [9] 84.6% | [10] 46.5%
active: [6] -0.882%

O=C(/C=C/c1csc(Br)n1)NO
active: [6] -2.53% | [7] 7.37%
inactive: [1] 38.4% | [2] 82.9% | [3] 33.1% | [4] 35.5% | [5] 25.7% | [8] 23.5% | [9] 52.3% | [10] 11.6%
